# Reference: article PMC4336329 (PLoS ONE, 2015)
# The whole screen tested about 310,000 compounds, of which about 14,000 (4.5%) showed an effect of 50% or more. The effect is printed as a negative number. The list comes from a sample in which strong results are over-represented; it also holds similar structures and randomly drawn compounds.
# Molecular target: human ether-à-go-go-related gene (hERG) potassium channel (human, UniProt Q12809)
# Assay: primary screen, population patch clamp on CHO cells stably expressing hERG; higher = less effect of the substance
# 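Also: peak tail current of the secondary pulse compared with the same well before compound.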
# Sequence of human ether-à-go-go-related gene (hERG) potassium channel (Q12809 whole entry, looked up): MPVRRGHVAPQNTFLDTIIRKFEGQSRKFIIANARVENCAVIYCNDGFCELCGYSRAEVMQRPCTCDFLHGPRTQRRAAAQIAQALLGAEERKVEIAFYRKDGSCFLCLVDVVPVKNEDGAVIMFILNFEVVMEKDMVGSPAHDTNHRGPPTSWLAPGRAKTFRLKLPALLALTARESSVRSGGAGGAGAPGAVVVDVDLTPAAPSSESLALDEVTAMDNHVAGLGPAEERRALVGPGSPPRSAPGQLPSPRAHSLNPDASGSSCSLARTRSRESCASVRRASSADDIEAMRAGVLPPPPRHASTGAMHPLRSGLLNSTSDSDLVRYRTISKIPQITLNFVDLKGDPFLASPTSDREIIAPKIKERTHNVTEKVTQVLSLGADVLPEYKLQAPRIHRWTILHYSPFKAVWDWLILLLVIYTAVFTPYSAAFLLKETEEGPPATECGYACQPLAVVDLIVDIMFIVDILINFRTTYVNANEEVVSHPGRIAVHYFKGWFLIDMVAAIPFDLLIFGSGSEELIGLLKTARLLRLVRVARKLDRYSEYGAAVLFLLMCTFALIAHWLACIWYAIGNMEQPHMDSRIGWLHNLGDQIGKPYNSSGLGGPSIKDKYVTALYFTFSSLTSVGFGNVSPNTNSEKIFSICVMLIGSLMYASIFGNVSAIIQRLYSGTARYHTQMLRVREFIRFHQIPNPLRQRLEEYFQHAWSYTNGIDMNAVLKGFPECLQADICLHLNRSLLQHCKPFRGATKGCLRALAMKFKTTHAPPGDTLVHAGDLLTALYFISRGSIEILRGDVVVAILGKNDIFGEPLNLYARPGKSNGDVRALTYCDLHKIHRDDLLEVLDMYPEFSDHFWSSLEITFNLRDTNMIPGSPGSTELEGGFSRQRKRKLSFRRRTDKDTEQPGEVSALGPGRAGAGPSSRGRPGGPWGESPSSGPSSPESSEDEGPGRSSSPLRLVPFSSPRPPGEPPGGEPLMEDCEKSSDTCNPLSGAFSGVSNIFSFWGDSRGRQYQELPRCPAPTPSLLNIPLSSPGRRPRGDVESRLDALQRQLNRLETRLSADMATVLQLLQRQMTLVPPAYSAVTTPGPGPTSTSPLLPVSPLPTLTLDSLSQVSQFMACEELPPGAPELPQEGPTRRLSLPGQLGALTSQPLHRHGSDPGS
row,SMILES,"hERG current change (%, negative = inhibition) at 10uM [%]"
1,COC(=O)c1c(NC(=O)C2(C)Cc3ccccc3C(=O)O2)sc2c1CCCC2 (stereo not drawn),12.7
2,CCOC(=O)C1(Cc2ccc(OC)cc2)CCN(C(=O)c2csc(C)n2)CC1,2.99
3,COc1ccc(/C=C/C(=O)c2ccc3c4c(cccc24)CC3)cc1OC,20.8
4,Nc1cc2ccccc2oc1=O,8.37
5,CC1(C)NC(=O)N(CC(=O)N2CCN(c3cccc(C(F)(F)F)c3)CC2)C1=O,6.26
6,CCOC(=O)Cn1c(=N)n(Cc2ccccc2F)c2ccccc21.Cl,-28.3
7,CN(C)CCCN(Cc1ccccc1)C(=S)Nc1ccc(F)c(Cl)c1,-24.3
8,CCc1ccc(NC(=O)[C@@H](NC(=O)[C@@H]2Cc3ccccc3CN2)C(C)CC)cc1 (stereo partly drawn),-13.6
9,COc1cc(C(=O)NCC2CCCO2)cc(OC)c1OC (stereo not drawn),16.8
10,CCOC(=O)c1ccc(COC(=O)c2cc3ccccc3oc2=O)o1,-48.6
11,Cc1cc(C)c(OCCN2CC(C)OC(C)C2)c(Br)c1.O=C(O)C(=O)O (stereo not drawn),-17.5
12,COc1ccc(S(=O)(=O)Cc2ccc(C(=O)N3CCN(c4ncccn4)CC3)o2)cc1,-16.8
13,CN(CC(=O)Nc1ccccn1)S(=O)(=O)c1ccc(Cl)cc1,-9.34
14,CC(C)=CCN1CCN(Cc2cccn2-c2ncccn2)CC1CCO (stereo not drawn),-39.6
15,Cc1cccc2sc(N(CCCN(C)C)C(=O)c3ccco3)nc12.Cl,-74.9
16,Cn1c(-c2ccc3c(c2)OCO3)cnc1N,-16.5
17,CCOC(=O)/C(C#N)=C/C=C1/C=CC=CN1C,3.01
18,CCOC(=O)c1c(-c2ccc(OC)cc2)oc2ccc(O)cc12,13.1
19,CCOC(=O)c1[nH]c2ccc(Br)cc2c1NC(=O)CCN1CCC(C(=O)OCC)CC1,-73.9
20,COc1ccc(CCCc2nnc(SCC(=O)Nc3cc(C)ccc3C)o2)cc1,0.676
21,O=C1CC(NS(=O)(=O)c2ccc([N+](=O)[O-])cc2)CN1c1ccc2c(c1)OCCO2 (stereo not drawn),-1.64

row,SMILES,"hERG current change (%, negative = inhibition) at 10uM [%]"
1,COc1cccc(CN(C)C(=O)Nc2cccc(C(F)(F)F)c2)c1OC,-4.73
2,O=S(=O)(c1ccccc1)N1CCN(C/C=C/c2ccccc2)CC1,-22
3,Cc1cc(C)c(OCCCCN2CCC(C)CC2)c(Br)c1,-72.7
4,Cc1cc(=O)n2nc(N3CCC(C(=O)NC(C)c4ccccc4)CC3)sc2n1 (stereo not drawn),5.85
5,CN(Cc1ccon1)Cc1cn[nH]c1-c1ccc(-c2ccccc2)cc1,-10.4
6,Cc1cccn2cc(CCNS(=O)(=O)c3ccc([N+](=O)[O-])cc3)nc12,-22.7
7,Cc1ccc(N(CC(O)CON=C2c3ccccc3-c3ccccc32)S(C)(=O)=O)cc1 (stereo not drawn),15.5
8,CCCN1C(=O)c2ccccc2NC1c1ccc(Cl)cc1 (stereo not drawn),-7.23
9,CCC(C)(C)NC(=O)C(c1ccc(OC)cc1)N(C(=O)CCC(=O)Nc1cc(C)on1)c1cccc(OC)c1 (stereo not drawn),1.47
10,O=C(C1CCCN(S(=O)(=O)c2ccc(F)cc2)C1)N1CCCCCC1 (stereo not drawn),-24
11,CCCC(=O)N1CCN(c2ccc(NC(=S)NC(=O)c3cccc(C)c3)cc2)CC1,-18.3
12,Cc1ccc(Nc2nc(N)nc(CN3CCc4ccccc4C3)n2)cc1,-72.2
13,CC(Sc1nnc(CNc2cccc3ccccc23)n1-c1ccccc1)C(=O)N/N=C/c1ccco1 (stereo not drawn),-10.2
14,O=C(O)C1C2C=CC(C3CC23)C1C(=O)O (stereo not drawn),10.6
15,O=S(=O)(c1cccs1)N1CCC(CO)(Cc2ccc(Cl)cc2)CC1,-7.74
16,Cc1cc(-c2nn(-c3ccccc3F)cc2CN2CCN(c3ccncc3)CC2)c(C)s1,-94.3
17,COc1ccc(OC)c(/C=N/NC(=O)CCc2n[nH]c(=O)[nH]c2=O)c1,4.8
18,Cc1cccn2c(CN3CCSCC3)c(C(=O)N3CCOCC3)nc12,0.407
19,CCOC(=O)Cn1c2c(c(=N)c3c1CCC3)CCC2.Cl,8.34
20,O=C(COc1ccccc1Cl)N1CCN(c2ccc([N+](=O)[O-])c(N3CCOCC3)c2)CC1,-25.7
21,CCc1ccc(-c2csc3ncn(CC(=O)NCc4ccco4)c(=O)c23)cc1,-4.39

row,SMILES,"hERG current change (%, negative = inhibition) at 10uM [%]"
1,c1ccc(-c2nc(C3CCCCC3)c3ccccc3n2)cc1,10.7
2,COc1ccc(/C(O)=C2/C(=O)C(=O)N(CCCC(=O)O)C2c2ccc(OC)cc2)cc1 (stereo not drawn),11.7
3,CCOC(=O)C1=C(C)NC(=O)C(C(N)=O)C1c1ccccc1 (stereo not drawn),5.2
4,CC1CCCC(C)N1CCCNC(=O)c1csc2c1CCCCC2 (stereo not drawn),-49.3
5,O=c1[nH]c(CN2CCN(c3ccc(F)cc3)CC2)nc2ccccc12,-15.1
6,O=C(CN1C(=O)C2(OCCO2)c2ccccc21)c1ccc(F)cc1,2.09
7,COC(=O)c1ccc(N=Cc2c(C(F)(F)F)[nH][nH]c2=O)cc1,27.2
8,CCOC(=O)CSc1nc2cc3c(cc2cc1C#N)OCCO3,19
9,CCN(CC)C(=O)CSc1nc2ccccc2c(=O)n1CC1CCCCC1,-61
10,Cc1ccc(C(=O)Nc2ccc(Cl)cn2)cc1S(=O)(=O)N1CCOCC1,-51.4
11,CCc1ccc2[nH]c(=O)c(C(c3nnnn3CCOC)N3CCN(c4ccccc4)CC3)cc2c1 (stereo not drawn),-11.6
12,CN1CCN(C(=O)/C(=C\c2cccc([N+](=O)[O-])c2)NC(=O)c2cccs2)CC1,-25.4
13,CSc1ccc(/C=C(/NC(=O)c2ccccc2)C(=O)N2CCN(C)CC2)cc1,-75.9
14,O=C1CCCS(=O)(=O)c2ccccc21,23.8
15,COc1ccc([N+](=O)[O-])cc1C(=O)NC1CCN(Cc2ccccc2)CC1.Cl.O,-55.3
16,CC1CCN(CCCCOc2ccc([N+](=O)[O-])cc2)CC1,-74.7
17,CC1C2CC(C(CN(C)C)/C2=N/O)C1(C)C (stereo not drawn),-9.04
18,CCN1CCN(c2cc(C)c3cc(NC(=O)c4cccs4)ccc3n2)CC1,-55.1
19,COC(=O)c1sccc1NC(=O)Nc1cc(OC)ccc1OC,-57.4
20,O=C(c1nnc(Cc2ccc(Cl)cc2)o1)N1CCOCC1,10.7
21,CCOC(=O)C1CCCN(Cc2cn[nH]c2-c2ccc(F)cc2F)C1 (stereo not drawn),-2.03

row,SMILES,"hERG current change (%, negative = inhibition) at 10uM [%]"
1,COCCN(Cc1ccccc1)C(=S)Nc1ccc(OC(F)F)cc1,-69.8
2,O=C(CSc1nnc(-c2ccncc2)o1)Nc1nncs1,15.5
3,CCN(CC)CCNc1ncnc2c1[nH]c1ccc(OC)cc12,-63.4
4,CN1CCN(C(c2ccccc2)c2ccccc2)CC1.Cl,-12.1
5,Cc1ccc(-c2nc(N(C)C3CCN(C)CC3)c3ccccc3n2)cc1,-24.4
6,CCOc1ncccc1C(=O)OCC(=O)c1cc(C)n(Cc2ccco2)c1C,-7.34
7,COc1ccc(NC(=O)c2cn(-c3ccccc3)nc2SC)cc1,-8.55
8,O=C(CCCc1ccccc1)Nc1ccnn1C1CCN(Cc2ccccc2F)CC1,-49
9,COc1ccc(-c2noc(CCC(=O)N3CCN(Cc4ccccc4)CC3)n2)cc1,-32.8
10,COc1cccc(OCCCN2CCCCCC2)c1.O=C(O)C(=O)O,-37.8
11,C=CCc1ccc(OCCCCOc2ccc(C(=O)O)cc2)c(OC)c1,14
12,COc1ccc(C2C3(C#N)C(N)=NC(OC)(OC)C23C#N)cc1 (stereo not drawn),-53.4
13,O=[N+]([O-])c1cccc(CN2CCN(c3ncccn3)CC2)c1,-1.26
14,CCOc1ccc(/C=C(\C#N)C(=O)NCC2CCCO2)cc1OCC (stereo not drawn),-5.95
15,CCOCCn1c(CN(Cc2ccccc2)Cc2ccccc2)nc2c1c(=O)n(C)c(=O)n2C,-45.6
16,CN(Cc1ccc(Cl)cc1Cl)C(=O)c1cc(=O)c2ccccc2o1,-53.4
17,OCCC1CN(CC#Cc2ccccc2)CCN1C1CCCC1 (stereo not drawn),-46.2
18,COc1ccc(CN(C)C(=O)CNC(=O)CNC(=O)c2ccc(Cl)cc2Cl)cc1F,-43.5
